Measurements reported in PubChem BioAssay AID588358 (NMMLSC, 2011).
Several values for one entry are separate records, joined by “and”; a condition that tells them apart may be missing. Equal entries are not always repeated. Screen size: about 310,000 compounds; about 1,500 (0.48%) were called active.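 How the source made its calls: active means binding more than 3 SD below its plate's average and above zero; inconclusive means below that plate limit but binding exactly zero; inactive means the rest.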 What follows is part of a selection rich in actives, with near analogues and random picks from the rest.

The compounds below were run against Desmoglein-3 (Homo sapiens) (UniProt P32926) (assay: inhibitors of pemphigus antibody binding to DSG3, primary screen, biochemical, bead-based, flow cytometry, scFv-GFP (AID 588358;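 further: hits lower antibody fragment binding to DSG3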)). Conditions: DSG3-coupled beads, scFv-anti-DSG3-GFP binding, at 10 µM, hits give low values.
Desmoglein-3 (Homo sapiens), sequence (P32926 whole entry, looked up, the tested form may be a part): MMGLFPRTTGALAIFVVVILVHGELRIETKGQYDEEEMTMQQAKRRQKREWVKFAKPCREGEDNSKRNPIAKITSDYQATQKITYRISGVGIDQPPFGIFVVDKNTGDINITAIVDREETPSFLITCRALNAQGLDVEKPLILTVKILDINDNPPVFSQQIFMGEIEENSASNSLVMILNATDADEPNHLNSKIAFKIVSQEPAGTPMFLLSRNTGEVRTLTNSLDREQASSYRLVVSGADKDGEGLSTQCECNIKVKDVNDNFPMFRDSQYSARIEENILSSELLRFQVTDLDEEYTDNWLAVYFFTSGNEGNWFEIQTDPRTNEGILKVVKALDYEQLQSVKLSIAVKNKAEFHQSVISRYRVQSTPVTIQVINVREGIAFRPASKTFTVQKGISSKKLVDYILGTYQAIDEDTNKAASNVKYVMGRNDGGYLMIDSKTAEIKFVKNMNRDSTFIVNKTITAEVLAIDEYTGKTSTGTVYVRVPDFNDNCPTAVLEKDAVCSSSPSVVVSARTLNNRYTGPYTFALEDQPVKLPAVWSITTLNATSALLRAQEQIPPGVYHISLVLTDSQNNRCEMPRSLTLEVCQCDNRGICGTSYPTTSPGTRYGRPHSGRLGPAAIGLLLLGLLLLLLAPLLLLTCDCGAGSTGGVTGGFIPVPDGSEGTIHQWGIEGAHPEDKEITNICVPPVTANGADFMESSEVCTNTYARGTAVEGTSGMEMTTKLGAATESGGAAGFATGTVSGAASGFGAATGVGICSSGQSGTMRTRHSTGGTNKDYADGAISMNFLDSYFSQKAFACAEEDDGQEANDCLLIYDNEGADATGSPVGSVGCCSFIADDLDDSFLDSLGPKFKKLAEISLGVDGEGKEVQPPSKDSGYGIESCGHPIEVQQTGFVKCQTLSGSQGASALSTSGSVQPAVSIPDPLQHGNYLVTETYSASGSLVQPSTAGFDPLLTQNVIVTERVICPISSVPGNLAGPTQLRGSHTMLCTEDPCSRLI
With `COc1cc(/C=N\NC(=O)c2nonc2N)c(OC)cc1Br` the binding (percent of control) was 89.4% (inactive). `CC1(C)CN(Cc2cccnc2)C(=O)[C@H]1CC(=O)Nc1ccc(Br)cc1` was tested, and the binding (percent of control) was 96.8% (inactive). In the case of `O=S(=O)(c1cccc(C(F)(F)F)c1)N1c2ccccc2-n2cccc2C1c1cccnc1` (stereo unspecified), the binding (percent of control) is reported as 99.9% (inactive). With `CC1CCCN(S(=O)(=O)c2ccc(-c3ccc(=O)[nH]n3)o2)C1` (stereo unspecified) the binding (percent of control) was 49% (active). `C[C@@H]1CN([C@@H](C)CO)C(=O)c2c(c3ccccc3n2C)-c2ccccc2CO[C@H]1CN(C)C(=O)C1CC1` was tested, and the binding (percent of control) was 101% (inactive). With `O=C(CCc1ccc(O)cc1)NN=Cc1cc(Br)ccc1O` the binding (percent of control) was 106% (inactive). `Cc1ccc(-c2ccc(C3=CC(=O)CC(C)(C)C3=O)cc2)cc1` was tested, and the binding (percent of control) was 97.6% (inactive). `O=[N+]([O-])c1ccc(N=NNc2ccc([N+](=O)[O-])cc2)cc1` was tested, and the binding (percent of control) was 44.4% (active). In the case of `COc1ccc([C@H]2C[C@@H](n3cc(COC(=O)c4ccccc4)nn3)[C@H](O)CN2C(=O)c2cccs2)cc1`, the binding (percent of control) is reported as 106% (inactive). In the case of `COc1ccc(-n2cc(CNC3CCOCC3)c(-c3cccc(F)c3)n2)cc1`, the binding (percent of control) is reported as 21.8% (active). `Cc1ccc2[nH]c3c(=O)n(Cc4ccccn4)cnc3c2c1` was tested, and the binding (percent of control) was 108% (inactive). `Cc1cccc(NC(=O)CSCC(=O)Nc2nnc(C3CC3)s2)c1` was tested, and the binding (percent of control) was 105% (inactive). With `Cc1nnc(SCC(=O)Nn2cnnc2)s1` the binding (percent of control) was 89.8% (active). `O=C(COc1ccc(Cl)cc1)N1CCN(S(=O)(=O)c2ccc(Cl)cc2)CC1` was tested, and the binding (percent of control) was 66.4% (active). With `Cc1cccc(N2CCN(S(=O)(=O)c3ccc(-c4cc(C)no4)s3)CC2C)c1` (stereo unspecified) the binding (percent of control) was 96.5% (inactive). For `Cc1ccc(NC(=O)Cn2sc3ccccc3c2=O)cc1`, the binding (percent of control) was 58.5% (active). With `COc1cc(OC)cc(C(=O)NCCSCc2ccc(Cl)cc2)c1` the binding (percent of control) was 76.3% (active). For `CCc1noc(C)c1C(=O)OCC(=O)c1ccc(NC(=O)CC(C)C)cc1`, the binding (percent of control) was 106% (inactive). `CCOc1cc(/C=N/NC(=O)c2c(C)nc3ccc(Cl)cn23)ccc1O` was tested, and the binding (percent of control) was 108% (inactive). With `COc1ccc(-c2nc(CS(=O)CC(=O)NCc3ccccn3)c(C)o2)cc1` (stereo unspecified) the binding (percent of control) was 17.1% (active). In the case of `CCOc1ccc(CCNC(=O)COC(=O)c2ccc(C)c(S(=O)(=O)N3CCOCC3)c2)cc1OCC`, the binding (percent of control) is reported as 97.5% (inactive). `CN(CC(=O)Nc1ccc(N2CCOCC2)cc1)CC(=O)Nc1ccccc1[N+](=O)[O-]` was tested, and the binding (percent of control) was 116% (inactive). `CN(C)C(CNC(=O)c1cccc(S(=O)(=O)N2CCc3ccccc3C2)c1)c1ccccc1` (stereo unspecified) was tested, and the binding (percent of control) was 97.5% (inactive). For `COc1ccc(NC(=O)Cn2nnc(C(=O)NCCc3ccc(OC)c(OC)c3)c2N)cc1`, the binding (percent of control) was 103% (inactive). With `Cc1cc(-c2ccc(S(=O)(=O)N3CCN(c4cccc(C(F)(F)F)c4)CC3)s2)on1` the binding (percent of control) was 80% (inactive). With `CCC(C(=O)N1CCOCC1)n1c(C(=O)OC)cc2occc21` (stereo unspecified) the binding (percent of control) was 99.3% (inactive). For `Cn1nc(N)c2ncc(C(Cl)(Cl)Cl)nc21`, the binding (percent of control) was 100% (inactive). In the case of `CCCC(C(=O)N1CCOCC1)N1C(=O)C2C3C=CC(C3)C2C1=O` (stereo unspecified), the binding (percent of control) is reported as -12.4% (active). In the case of `Cc1ccc(C(=O)NC(C)C(c2cccs2)N2CCOCC2)cc1C` (stereo unspecified), the binding (percent of control) is reported as 92.7% (inactive). With `Cc1cccc(C)c1NC(=O)CNC(=O)c1ccc(N2CCOCC2)c([N+](=O)[O-])c1` the binding (percent of control) was 95.2% (inactive). `O=C(NCCN1CCOCC1)c1ccc2c(c1)N(Cc1cccc(Cl)c1)C(=O)c1ccccc1S2(=O)=O` was tested, and the binding (percent of control) was 95.8% (inactive). With `Cc1ccc(S(=O)(=O)NCCNC(C)c2ccc(Br)cc2)cc1` (stereo unspecified) the binding (percent of control) was -19.8% (active). In the case of `COc1ccc(-c2noc(CNC(=O)C(C)Oc3ccccc3)n2)cc1` (stereo unspecified), the binding (percent of control) is reported as 109% (inactive). `C[C@H]1CN([C@@H](C)CO)C(=O)CCCn2nncc2CO[C@@H]1CN(C)Cc1ccc(Oc2ccccc2)cc1` was tested, and the binding (percent of control) was 101% (inactive). In the case of `CCOC(=O)C(C(=O)c1ccccc1)C(c1ccccc1)c1nccc2ccccc12` (stereo unspecified), the binding (percent of control) is reported as 108% (inactive). In the case of `Cc1[nH]c2ccccc2c1C(=O)C(=O)NCc1nnnn1-c1cccc(F)c1`, the binding (percent of control) is reported as 110% (inactive). For `COC(=O)Cn1c(=NC(=O)CSCC(=O)Nc2cc(C)on2)sc2ccccc21`, the binding (percent of control) was 82.3% (inactive). For `C[C@H]1NS(=O)(=O)c2cc(Cl)ccc2O[C@@H]1c1ccccc1`, the binding (percent of control) was 98.4% (inactive). In the case of `O=C(c1cc(-c2ccc(F)cc2)on1)N1CCN(c2ccc(F)cc2)CC1`, the binding (percent of control) is reported as 91% (inactive). For `CCOc1cc(C2C(C(=O)c3ccco3)=C(O)C(=O)N2Cc2ccccc2)ccc1O` (stereo unspecified), the binding (percent of control) was 104% (inactive). In the case of `CO/N=C(\C(=O)N[C@@H]1C(=O)N2C(C(=O)O)=C(COC(C)=O)CS[C@H]12)c1csc(N)n1` (stereo in doubt), the binding (percent of control) is reported as 100% (inactive) and 106% (inactive). In the case of `Clc1cccc(N=C2NN=C(c3ccc4c(c3)OCCO4)CS2)c1`, the binding (percent of control) is reported as 97.3% (inactive). In the case of `O=C(O)c1cc2ccccc2c(=O)s1`, the binding (percent of control) is reported as 53.2% (active). For `CCSc1nnc(SCC(=O)NNC(=O)c2ccccc2F)s1`, the binding (percent of control) was 115% (inactive). In the case of `CCCCCC(=O)N1C[C@H](O)[C@@H](n2cc(COC(=O)c3ccccc3)nn2)C[C@@H]1c1ccc(C)cc1`, the binding (percent of control) is reported as 102% (inactive). With `COc1ccc(NC(=O)CCCOc2ccc(C(C)=O)cc2)cc1S(=O)(=O)N1CCCCC1` the binding (percent of control) was 109% (inactive). With `Cc1cnc(C(=O)Oc2cccc(Cl)c2Cl)cn1` the binding (percent of control) was -19.6% (active). For `COc1ccc(N(CC(=O)NCCSCc2cccc(Cl)c2)S(C)(=O)=O)cc1`, the binding (percent of control) was 104% (inactive). In the case of `O=C(Cc1ccc([N+](=O)[O-])cc1)NCCS(=O)(=O)N1CCN(c2ccccc2)CC1`, the binding (percent of control) is reported as 97.2% (inactive). In the case of `COc1ccc(CN2C(=O)C(CC(=O)NCc3cccc4ccccc34)CC(C(=O)N3CCOCC3)=C2C)cc1` (stereo unspecified), the binding (percent of control) is reported as 102% (inactive). `O=[N+]([O-])c1ccc(N/N=C/c2ccccc2)cc1` was tested, and the binding (percent of control) was 102% (inactive). For `CCOC(=O)C(=Cc1ccccc1)C(=O)c1ccccc1`, the binding (percent of control) was 106% (inactive). With `O=C(Cc1cccs1)Nc1nnc(C2CC2)s1` the binding (percent of control) was 125% (inactive). With `Cc1ccc(S(=O)(=O)N2C[C@@H](C)[C@]3(C2)[C@H](O)[C@H](OC(=O)NCc2ccccc2)C[C@H]2C(=O)N(c4ccccc4)C(=O)[C@H]23)cc1` the binding (percent of control) was 111% (inactive). `Cc1cnc(C(=O)OCC(=O)Nc2ccc(Cl)cc2Cl)cn1` was tested, and the binding (percent of control) was 113% (inactive). In the case of `O=C1Nc2ccc(Br)cc2/C1=N/N=C/C1=C(N2CCOCC2)C(=C\c2ccccc2)/CC1`, the binding (percent of control) is reported as 38.1% (active). With `CC(C)CCOc1ccc(C(=O)Nc2cc(S(=O)(=O)N3CCOCC3)ccc2N2CCOCC2)cc1` the binding (percent of control) was 102% (inactive). For `O=C(COC(=O)CCc1c[nH]c2ccccc12)Nc1cccc(Cl)c1`, the binding (percent of control) was 102% (inactive). With `Cc1ccc(-c2nc3ccc(Cl)cn3c2Cc2ccccc2)cc1` the binding (percent of control) was 111% (inactive). With `COc1cccc(/C=N/NC(=O)C(=O)N2CCCC2)c1` the binding (percent of control) was 102% (inactive). For `O=C(NCC(=O)N1CCCC(C(F)(F)F)C1)c1ccccc1F` (stereo unspecified), the binding (percent of control) was 98.7% (inactive). For `CCOC(=O)c1cc(-c2sc(NC(=O)c3ccccc3)nc2C)n(CCO)n1`, the binding (percent of control) was 96.7% (inactive). In the case of `C[C@@H]1CN([C@H](C)CO)S(=O)(=O)c2ccc(C#CC3CCCCC3)cc2O[C@H]1CN(C)C(=O)Cc1ccncc1`, the binding (percent of control) is reported as 123% (inactive). `CCCCN1C[C@H](c2ccc(Br)cc2)[C@@H](CC(=O)Nc2ccc(Br)cc2)C1=O` was tested, and the binding (percent of control) was 102% (inactive). `COc1cccc(OC)c1C(=O)Nc1sc2c(c1C(N)=O)CCCC2` was tested, and the binding (percent of control) was 109% (inactive). With `CCN(C(=O)Nc1cccc2ccccc12)c1ccccc1` the binding (percent of control) was 103% (inactive). With `C#CCOc1ccc(/C=C2/C(=O)NN(c3ccccc3)C2=O)cc1OC` the binding (percent of control) was 81.6% (active). `CCN1CCCC1CNC(=O)c1ccc2c(c1)NC(=O)/C(=C\c1ccccc1F)S2` (stereo unspecified) was tested, and the binding (percent of control) was 94.9% (inactive). With `Cc1cccc(NC(=O)Nc2ccc3c(c2)OCO3)n1` the binding (percent of control) was 134% (inactive). `CCN(CC)C(=O)C1=C(C)N(Cc2ccc(OC)cc2)C(=O)C(CC(=O)NCCCCc2ccccc2)C1` (stereo unspecified) was tested, and the binding (percent of control) was 109% (inactive). For `CCOc1ccc(CNC(=O)CCC(=O)N2CCSc3ccccc32)cc1`, the binding (percent of control) was 102% (inactive). With `Cc1ccccc1C#CC1=CC(=O)CC(C)(C)C1` the binding (percent of control) was 97.5% (inactive). `O=C(c1cc(-c2ccccc2O)on1)N1CCCC1` was tested, and the binding (percent of control) was 105% (inactive). With `O=C(CSc1ccccn1)N1CCN(S(=O)(=O)c2ccc(Cl)cc2)CC1` the binding (percent of control) was 96.2% (inactive). For `CCN1C(=O)[C@H]2[C@@H](c3ccc(C(F)(F)F)cc3)N[C@]3(CCCN(Cc4ccc(Br)cc4)C3=O)[C@H]2C1=O`, the binding (percent of control) was 111% (inactive). In the case of `CNC(=O)c1ccc(CN(C)C(=O)c2cc(C3CC3)nc3c2cnn3C(C)C)cc1`, the binding (percent of control) is reported as 105% (inactive). With `COC(=O)[C@H]1C[C@H](OC(=O)NCc2ccccc2)[C@@]2(O)CN(S(=O)(=O)c3ccc(C)cc3)CC2[C@H]1C(=O)OC` (stereo partly specified) the binding (percent of control) was 110% (inactive). In the case of `O=C(Nc1cccc(-n2cnnn2)c1)c1cccnc1`, the binding (percent of control) is reported as 104% (inactive). `O=C(CSc1ccc([N+](=O)[O-])cn1)Nc1ccc(N2CCOCC2)cc1` was tested, and the binding (percent of control) was 96.9% (inactive). In the case of `O=C1CCC(C(=O)N2CCCCO2)CN1Cc1cccc(C(F)(F)F)c1` (stereo unspecified), the binding (percent of control) is reported as 90.7% (active). In the case of `CCOC(=O)c1c(NC(=O)COC(=O)c2ccc(S(=O)(=O)C(F)F)cc2)sc(C(=O)N(C)C)c1C`, the binding (percent of control) is reported as 100% (inactive). In the case of `NS(=O)(=O)c1ccc(NC(=O)COC(=O)CCc2c[nH]c3ccccc23)cc1`, the binding (percent of control) is reported as 96.4% (inactive). With `O=C(CSc1ccc(-c2ccccn2)nn1)Nc1ccccc1` the binding (percent of control) was 101% (inactive). For `O=C(O)c1ccccc1CSc1nc2ccccc2s1`, the binding (percent of control) was 116% (inactive). With `Cc1cc(C)n(-c2ccc3nncn3n2)n1` the binding (percent of control) was 99% (inactive). `COC(=O)c1ccccc1N=NNc1ccc([N+](=O)[O-])cc1` was tested, and the binding (percent of control) was 104% (inactive). `CC(C)N=C1CCCC1C(=S)SSC(=S)C1CCCC1=NC(C)C` (stereo unspecified) was tested, and the binding (percent of control) was 102% (inactive). With `CCOC(=O)c1cc(-c2sc(NC(=O)c3ccccc3)nc2C)n(Cc2ccccc2)n1` the binding (percent of control) was 101% (inactive). With `Cc1ccc(-n2nc3cc(C)c(NC(=O)c4cccnc4)cc3n2)cc1` the binding (percent of control) was 78.3% (active). In the case of `COc1ccc(-c2csc(Cc3nc(O)cs3)n2)cc1`, the binding (percent of control) is reported as 8.21% (active). In the case of `C#CCOc1ccc(/C=C2/C(=O)ON=C2C)cc1OCC`, the binding (percent of control) is reported as 111% (inactive).
